Gal4-VP16 FLuc: inhibits Gal4-VP16 luciferase reporter, ROR gamma counter-screen. 310,000 tested, 3.5% active. Potency, µM (top dose mostly 53.6 µM), inactives show top-dose activity, negative = inhibition, usual class: inhibitors. Drosophila S2 Gal4-VP16 UAS-luciferase, luminescence, 20 h;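 further: Gal4-VP16 expression switched on by copper sulfate through the metallothionein promoter; potency means the concentration at half of the fitted maximal effect; on the % scale 0 is the no-effect control and ±100 the full control effect; nearly all actives have a fitted effect of over 50% in size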
MCF10A rerep: inducers of DNA re-replication in MCF 10A breast cells | MCF 10A DNA re-replication, Hoechst nuclear intensity, 48 h | Potency, µM (highest dose often 46.1 µM), for inactives: at the highest dose activity, positive = re-replication, actives largely listed as activators | 350,000 tested, 2.9% active | AID 624296; further: potency means the concentration at half of the fitted maximal effect; % of control where 0% means no effect; nearly all actives have a fitted effect of over 50% in size
SW480 rereplic: induces DNA re-replication in SW480 colon adenocarcinoma cells | SW480 DNA re-replication, Hoechst DNA content imaging, 48 h | 340,000 tested, 1.8% active | Potency, µM (top dose mostly 46.1 µM), for inactives: at the highest dose re-replication activation, most hits filed as activators; further: potency means the concentration at half of the fitted maximal effect; % of control where 0% means no effect; nearly all actives have a fitted effect of over 55% in size
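250 cells/well; 23 nL cpd via pin tool; 48 hr, 37 C, 5% CO2; Hoechst 40 min; imager read of total nuclear intensity, ex 405/em 500-530 nm.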
Giardia kill: kills Giardia lamblia; Giardia lamblia trophozoite viability; activity change, % at 7.66 µM, hits read low; 340,000 tested, 0.15% active; in the data active means activity change below about -80%; inconclusive means between about -30% and that limit;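 further: parasites exposed to compound for two days anaerobically before the ATP read; on the % scale 0 is the no-effect control and ±100 the full control effect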
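Luminescence from cellular ATP indicates surviving trophozoites (100 cells/well) following 48 hrs anaerobic compound treatment at 37 deg C; signal develops 15-30 min at room temperature.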
Chronic BCR inh: chronic active BCR signaling inhibition | AID 493014 | 340,000 tested, 0.05% active | ABC-DLBCL IkBa-CBG/CBR reporter, luminescence ratio, 4 h | Potency, µM (doses to about 46.1 µM), inactives show at the highest dose activity change, negative = inhibition, most hits filed as inhibitors; active means well fitted inhibition curve with a large enough effect in the signal ratio, with a control signal flat, not every such curve was filed as active; inconclusive means small, poorly fitted or top-dose-only effect, or effect the other way, or a change in a side signal; the % refers to the signal ratio;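 further: potency means the concentration at half of the fitted maximal effect; plate controls were basal doxycycline-induced cells for no effect and cells given 10 µM MG132 for full effect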
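Cell line TMD8 (human ABC DLBCL), stably expressing tet-inducible CBG68-IkBa fusion and CBR; IMDM/0.5% FBS; cpd up to 46 uM; dox induction, 4 h, 37C/5% CO2; dual luminescence; green/red ratio; MG132 control.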
RORg inh: ROR gamma (mouse) transcription inhibition | P51450 | Drosophila S2 Gal4-RORgamma UAS-luciferase reporter, 20 h | Potency, µM (series often up to 53.6 µM), for inactives: top-dose activity change, negative = inhibition, actives largely listed as inhibitors | 310,000 tested, 5.4% active | AID 2551; further: potency means the concentration at half of the fitted maximal effect; on the % scale 0 is the no-effect control and ±100 the full control effect; nearly all actives have a fitted effect of over 60% in size
Target sequence (P51450 whole entry, looked up, the tested form may be a part): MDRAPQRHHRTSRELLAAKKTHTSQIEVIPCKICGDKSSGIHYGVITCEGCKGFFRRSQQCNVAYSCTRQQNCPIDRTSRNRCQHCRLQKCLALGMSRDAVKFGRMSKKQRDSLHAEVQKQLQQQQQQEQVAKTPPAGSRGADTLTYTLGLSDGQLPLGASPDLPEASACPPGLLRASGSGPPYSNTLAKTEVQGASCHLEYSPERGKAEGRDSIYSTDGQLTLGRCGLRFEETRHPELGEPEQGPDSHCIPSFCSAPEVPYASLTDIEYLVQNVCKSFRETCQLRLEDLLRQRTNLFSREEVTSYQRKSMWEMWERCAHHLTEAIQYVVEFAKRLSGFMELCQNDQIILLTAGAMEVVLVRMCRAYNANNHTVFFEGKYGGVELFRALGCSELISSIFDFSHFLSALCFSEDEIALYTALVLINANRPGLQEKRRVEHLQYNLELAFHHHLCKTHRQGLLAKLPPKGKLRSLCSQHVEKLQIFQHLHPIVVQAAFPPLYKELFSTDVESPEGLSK
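Stable Schneider cell line, Gal4 DNA-binding domain fused to ROR gamma, UAS-luciferase. Cmpd 1 hr RT → CuSO4 700 uM final → 20 hr RT → luciferase reagent 10 min → luminescence.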
* hit, by the source's call; ? = inconclusive; · = no result given; [ ] = another dose, or the depositor's remark. Shown are actives, neighbours in structure and some others; about 8.3% of the full set was active somewhere. Unless noted, the call rests on the fitted dose curve; in most records, active means well fitted curve in the direction sought with a large enough effect; inconclusive means small, poorly fitted or top-dose-only effect, or another doubt; inactive means no such curve, though single readings can be large; an effect the other way counts as inactive or inconclusive.

SMILES	Gal4-VP16 FLuc	MCF10A rerep	SW480 rereplic	Giardia kill	Chronic BCR inh	RORg inh
Fc1cccc(COc2ccccc2C(=S)N2CCCC2)c1	3%	-2%	-7%	8	?	11µM*
COc1ccc(-c2noc(C(C)NC(=O)c3ccco3)n2)cc1OC (stereo not drawn)	4%	1%	-11%	-1	0%	?
CC1=NN(C(=O)COc2ccc(C)c(C)c2)C(O)(c2ccc(Cl)cc2)C1 (stereo not drawn)	16µM*	?	-5%	12	?	7.1µM*
O=C(NCCCn1cccn1)C1CCC(=O)N(Cc2ccccc2F)C1 (stereo not drawn)	7%	-4%	?	-19	1%	-4%
COc1ccc(C2C3=C(CCCC3=O)N(CC(=O)O)C3=C2C(=O)CCC3)cc1Cl	-12%	21µM*	?	0	0%	-34%
O=S(=O)(c1ccc(F)cc1)N1CCN(C(=S)NC2CC2)CC1	·	1%	0.58µM*	7	0%	·
COc1ccc(NC(C)=O)cc1S(=O)(=O)Nc1ccc(C(=O)N2CCCC2)cc1	-16%	1%	-5%	15	-5%	-17%
Cc1nc(N2CCCCC2)c2c(C)c(C(=O)Nc3ccccc3C(F)(F)F)sc2n1	?	?	3%	5	?	?
CCOC(=O)c1oc2ccc(S(=O)(=O)n3nc(-c4ccccc4)cc3N)cc2c1C	11µM*	15%	4%	13	?	-36%
Cc1cc(-c2csc(Nc3ccccn3)n2)ccc1F	?	?	-5%[9.22 µM]	-16	?	1µM*
O=C(Nc1nnc(-c2ccco2)o1)c1ccc2ccccc2c1	1.1µM*	?	?	-7	-11%	1.4µM*
COc1ccccc1N1CCN(c2cc(=O)n(Cc3ccc(F)cc3)c(=O)[nH]2)CC1	-11%	?	16µM*	6	1%	25%
Cc1cc(NC(=O)CCCSc2nc(-c3ccco3)cc(C(F)(F)F)n2)n(-c2ccccc2)n1	-12%	15%	2%	10	?	3%
COc1cc(/C=C/C(=O)OCC(=O)NCc2ccccc2OC)ccc1O	·	14%	1%	11	?	·
COc1ccc(/C(C)=N/NC(=O)CNC(=O)c2cccs2)cc1OC	-3%	-4%	-174%	2	-18%	2%
S=c1nc2ccccc2c2nc(-c3ccccc3)[nH]n12	0.35µM*	14%	-1%	-10	?	0.089µM*
Cc1cc(C)cc(C(=O)NCC(=O)OCC(=O)Nc2ccc(C)cc2Br)c1	9%	-4%	-4%	8	5%	34%
N#Cc1ccc(-c2ccc(C3Nc4ccccc4C(=O)N3O)o2)cc1 (stereo not drawn)	·	13%	-8%	-10	?	·
O=C(Nc1ccc(F)cc1)Nc1cc(OCC(F)(F)F)cc(OCC(F)(F)F)c1	6.3µM*	?	?	-12	?	?
CCOC(=O)c1sc2nc(C)nc(N3CCCCC3C)c2c1C (stereo not drawn)	4%	18µM*	4%	23	9%	-10%
CN1C(=O)N(CC(=O)N2CCN(S(=O)(=O)Cc3ccccc3)CC2)C(=O)C12CCCCC2	·	11%	-1%	7	1%	·
CCOc1ccc(NC(=O)CSC2=Nc3ccccc3C3=NC(CC(=O)NCc4cccs4)C(=O)N23)cc1 (stereo not drawn)	·	·	·	·	21%	·
CCOC(=O)N1CCN(C(=O)c2nn(C)c3c2CSc2ccccc2-3)CC1	4%	-10%	-3%	-8	?	-18%
O=C(CCSc1ccc(Cl)c(Cl)c1)NC12CC3CC(CC(C3)C1)C2	2%	18µM*	?	-12	8%	?
O=C(NCCCn1ccnc1)c1ccc(N2CCCCCC2)c([N+](=O)[O-])c1	5%	?	?	5	9%	12%
SMILES	Gal4-VP16 FLuc	MCF10A rerep	SW480 rereplic	Giardia kill	Chronic BCR inh	RORg inh
COC(=O)C(Cc1c[nH]c2ccccc12)NC(=O)c1ccc2nc[nH]c2c1 (stereo not drawn)	·	1%	3%	-5	3%	·
Cc1ccc(C(=O)NNC(=O)c2csc(N3CCOCC3)n2)s1	·	-1%	0%	-2	-5%	·
CCOc1ccc(/C=N/O)cc1	8%	-5%	2%	?	?	38%
Oc1ccccc1/C=N/NC(=S)NC1CC2CC1C1C=CCC21 (stereo not drawn)	11µM*	21µM*	?	-3	-1%	8.9µM*
Cc1ccc(S(=O)(=O)Nc2cc3c(C(=O)Nc4ccccc4)c(C)oc3c3ccccc23)cc1	-6%	0%	9%	1	0%	-5%
COc1ccc(CNc2nc(NCc3ccc(OC)cc3)c3[nH]cnc3n2)cc1	-20%	12µM*	5%	-3	?	-20%
CC(C)(C)OC(=O)[C@H](Cc1ccccc1)NC(=O)c1nc[nH]c1C(=O)N1CCN(C(=O)OC(C)(C)C)CC1	?	?	-36%[9.22 µM]	0	13%	11µM*
CS(=O)(=O)c1cc([N+](=O)[O-])c(Sc2nc3ccccc3[nH]2)c([N+](=O)[O-])c1	3.2µM*	?	8%	-7	?	2.5µM*
O=C(N/N=C1\CCCCc2ccccc21)c1ccccn1	22%	2%	-3%	-9	?	-16%
Cc1ccc(NC(=O)CCC(=O)N/N=C/c2cc([N+](=O)[O-])ccc2O)cc1	14µM*	?	?	-18	-6%	13µM*

High-throughput results from PubChem BioAssay.
